# Rows were chosen to be rich in hits. Some 18% of all compounds tested hit in one or more screens of this group.
# PLK1 PBD block: blocks phosphopeptide binding to human PLK1 polo-box domain | P53350 | Plk1 PBD binding of FITC phosphopeptide, fluorescence polarization | Potency, µM, for inactives: max response, negative = inhibition, actives largely listed as inhibitors | 2.8% of 360,000 active | AID 720504; further: series mostly up to about 57 µM; nearly all actives have a fitted effect of over 65% in size
# KAT2A inh: GCN5L2 (KAT2A) acetyltransferase inhibition; Q92830; GCN5L2 HAT assay, ThioGlo1 CoA-SH fluorescence; Potency, µM (doses to about 58.9 µM), without a hit: at the top dose activity change, negative = inhibition, most hits filed as inhibitors; 0.21% of 390,000 active
#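 Titration-based screen in which CoA formation is detected via maleimide probe ThioGlo1 (50uM) turning fluorescent on thiol reaction; substrates H3(1-25) 75uM and acetyl-CoA 70uM, GCN5L2 20nM, 20 min incubation at room temperature.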
# TDP1 inh: inhibitors of human tyrosyl-DNA phosphodiesterase TDP1; Q9NUW8; recombinant TDP1, AlphaScreen DNA substrate cleavage; Potency, µM (series often up to 130 µM), for the others: at the highest dose activity change, negative = inhibition, hits mostly inhibitors; 0.28% of 350,000 active; further: nearly all actives have a fitted effect of over 40% in size
#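 Here, a 5' biotin and 3' phosphotyrosine-FITC DNA oligonucleotide reports Tdp1 activity: intact substrate bridges AlphaScreen beads, while cleavage leaves a 3' phosphate and drops signal. All incubations at room temperature.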
# DT40 TDP1 CPT: growth inhibition of DT40 Tdp1-/-;hTDP1 cells with camptothecin (screen for TDP1 inhibitors); AID 686979; 12% of 420,000 active; Potency, µM (titrated, usually from 46.2 µM), inactives show at the highest dose activity change, negative = growth inhibition, most hits filed as inhibitors; chicken DT40 Tdp1-/-;hTDP1 cells + 20 nM CPT, ATP luminescence, 48 h; further: nearly all actives have a fitted effect of over 55% in size
#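 Chicken DT40 Tdp1-/- cells stably complemented with human TDP1 were seeded at 400 cells/well in medium containing 20 nM camptothecin, exposed to pin-transferred compounds, and grown at 37 °C for at least 48 hr. Viability was read as ATP luminescence.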
# VDR inhibitor: vitamin D3 receptor (human) inhibition; 0.93% of 400,000 active; Potency, µM, for inactives: max response, negative = inhibition, hits mostly inhibitors; AID 504847; VDR-SRC2-3 peptide fluorescence polarization, 2 h; P11473
# Target sequence (P11473 whole entry, looked up): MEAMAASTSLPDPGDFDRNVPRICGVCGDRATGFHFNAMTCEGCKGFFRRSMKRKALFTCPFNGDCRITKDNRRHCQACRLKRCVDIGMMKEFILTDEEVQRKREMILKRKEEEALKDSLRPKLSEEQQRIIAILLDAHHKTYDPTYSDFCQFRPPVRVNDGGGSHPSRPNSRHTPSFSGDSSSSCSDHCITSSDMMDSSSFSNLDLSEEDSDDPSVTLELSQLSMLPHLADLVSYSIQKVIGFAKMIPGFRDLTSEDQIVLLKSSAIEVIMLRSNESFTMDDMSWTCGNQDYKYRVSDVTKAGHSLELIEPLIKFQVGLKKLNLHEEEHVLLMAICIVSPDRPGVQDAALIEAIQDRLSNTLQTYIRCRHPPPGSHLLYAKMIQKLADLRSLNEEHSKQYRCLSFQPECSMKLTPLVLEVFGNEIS
#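 FP read-out; VDR + SRC2-3 coactivator peptide; 23 nl compound by pintool; 2 h RT incubation; reagents held at 4 deg C, protected from light.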
# DT40 TDP1 no CPT: qHTS for Inhibitors of human tyrosyl-DNA phosphodiesterase 1 (TDP1): qHTS in cells in absence of CPT. DT40 Tdp1-/- hTDP1 cells, no CPT, ATP luminescence, 48 h. Potency, µM (doses to about 46.2 µM), for inactives: top-dose activity change, negative = growth inhibition, most hits filed as inhibitors. 15% of 420,000 active; further: nearly all actives have a fitted effect of over 55% in size
#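 Chicken DT40 Tdp1-/- cells stably complemented with human TDP1 were seeded at 400 cells/well with DMSO in place of 20 nM camptothecin. After compound pinning, cells grew at least 48 hr at 37 °C; viability read by CellTiter-Glo luminescence.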
# An asterisk follows results filed as active; ? = inconclusive; / = not tested or not shown; ! = repeats disagree; [ ] = another dose, or the depositor's remark. The call rests on the fitted dose curve; in most records, active means well fitted curve in the direction sought with a large enough effect; inconclusive means small, poorly fitted or top-dose-only effect, or another doubt; inactive means no such curve, though single readings can be large; an effect the other way counts as inactive or inconclusive. On the % scale 0 is the no-effect control and ±100 the full control effect; potency means the concentration at half of the fitted maximal effect.
SMILES,PLK1 PBD block,KAT2A inh,TDP1 inh,DT40 TDP1 CPT,VDR inhibitor,DT40 TDP1 no CPT
CN1CCC(N(C)c2ncnc3ccc(Br)cc23)CC1,-9%,-18%,8%,?,-1%,?
CCN(CC)C(=O)Cn1cc(/C=C2\C(=O)NC(=O)N(c3ccccc3F)C2=O)c2ccccc21,4.7µM*,12%,/,?,79µM*,?
CCC1CO/C(=C(\C(Cl)=C(Cl)Cl)[N+](=O)[O-])N1Cc1ccc(Cl)nc1 (stereo not given),-11%,-4%,/,-16%,7%,2%
CCCCN1C(=O)/C(=C/c2ccc(N3CCCCCC3)cc2)C(=O)NC1=S,/,33%,1%,/,/,/
O=C(Cn1ncc2c3ccccc3n(Cc3ccc(F)cc3)c2c1=O)N1CCC2(CC1)OCCO2,0%,-4%,5%,3.3µM*,4%,3.3µM*
O=C1NCN(c2ccccc2)C12CCN(C(c1nnnn1Cc1ccccc1)C1CC1)CC2 (stereo not given),4%,/,/,?,/,21µM*
COc1ccc(C=O)cc1OC,/,/,10%,/,/,/
C=C(Cl)CCl,/,/,5%,/,/,/
CCCCC/C=C\C/C=C\C/C=C\C/C=C\CCCC(=O)OCCN,/,-9%,9%,/,?,/
CSc1cccc(NC(=O)C2CCN(C(=O)c3cnn(-c4ccccc4)c3-n3cccc3)CC2)c1,/,-7%,5%,16µM*,2%,18µM*
CN1c2ccccc2C(NCCCCCCC(=O)O)c2ccc(Cl)cc2S1(=O)=O (stereo not given),/,-9%,8%,6%,1%,?
Cc1cccc(NC(=O)c2ncn3c2C(=O)NC[C@H]3C)c1,5%,/,/,-24%,/,?
CCCCOc1ccc(C(C)=O)cc1Cc1c(O)[nH]c(=S)[nH]c1=O,?,?,/,9%,?,-5%
COC(=O)C1=C(c2ccc(Cl)c(C(F)(F)F)c2)C[C@@H]2CC[C@H]1N2C(=O)NCCOc1ccccc1,1%,-8%,0%,?,-5%,16µM*
C[C@@H]1CC[C@H]2[C@H](C)[C@H]3CC[C@@]4(O)[C@@H]5CC(=O)[C@H]6CC(=O)CC[C@]6(C)[C@H]5C[C@H]4[C@@H]3CN2C1,/,-2%,6%,/,5%,/
CC(=O)N1CCN(CC(=O)Nc2ccc(C#N)c(Cl)c2)CC1,3%,-4%,8%,-28%,-6%,3%
CCCCn1c(O)c(C(C)=NCCc2c[nH]c3ccccc23)c(=O)[nH]c1=O,2%,-2%,1%,?,7%,16µM*
Cc1ccc(N2C(=O)NC(=O)/C(=C\C=C\c3ccco3)C2=O)cc1C,1.5µM*,-14%,-5%,2.6µM*,?,5.2µM*
Cc1cc(N2CCNCC2)nc2ccccc12,27µM*,1%,/,-9%,-12%,?
COc1cc([N+](=O)[O-])c2ncccc2c1[N+](=O)[O-],-20%,/,/,2.6µM*,/,4.6µM*
Cc1ccc(-n2c(/C=C/c3ccccn3)nc3ccccc3c2=O)cc1,-1%,-28%,/,?,-8%,?
COC(=O)[C@]1(C)N[C@H](CN(C)S(=O)(=O)c2ccc(-c3ccccc3)cc2)[C@@H]2C(=O)N(Cc3ccccc3)C(=O)[C@@H]21,-5%,-3%,0%,?,-1%,?
CNCC[C@H](Oc1cccc2ccccc12)c1cccs1,-7%,13%,-2%,16µM*,-17%,23µM*
Cc1cccc(-c2nn3c(=O)cc(CN4CCN(C(=O)COc5ccc(Cl)cc5)CC4)nc3s2)c1,/,4%,11%,?,23%,?

# Screening results (PubChem BioAssay)
